# LASV entry inh: qHTS for Inhibitors of binding or entry into cells for Lassa Virus; actives 1.2% (n = 300,000); Lassa virus pseudotype entry inhibition, cell reporter; Potency, µM (doses to about 37.9 µM), without a hit: at the highest dose activity change, negative = inhibition, most hits filed as inhibitors; AID 540256, 2011; calls by dose curve; tested in HEK293 cells; further: potency means the concentration at half of the fitted maximal effect; on the % scale 0 is the no-effect control and ±100 the full control effect; nearly all actives have a fitted effect of over 50% in size
# Marburg entry inh: qHTS for inhibitors of binding or entry into cells for Marburg Virus. Marburg virus pseudotyped entry inhibition, cell reporter. Potency, µM (series often up to 37.8 µM), inactives show at the top dose activity change, negative = inhibition, most hits filed as inhibitors. actives 1.8% (n = 300,000). AID 540276, 2011; calls by dose curve; tested in HEK293 cells; further: potency means the concentration at half of the fitted maximal effect; on the % scale 0 is the no-effect control and ±100 the full control effect
# Pf growth 96h: Primary qHTS for delayed death inhibitors of the malarial parasite plastid, 96 hour incubation. actives 6.9% (n = 320,000). AID 504834, 2011. Potency, µM (titrated, usually from 28.7 µM), without a hit: at the top dose activity change, negative = inhibition, usual class: inhibitors. P. falciparum luciferase reporter growth, 96 h; further: potency means the concentration at half of the fitted maximal effect; on the % scale 0 is the no-effect control and ±100 the full control effect
#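 Cell-based qHTS: luciferase-tagged P. falciparum in erythrocytes (2% hematocrit, 0.05% parasitemia final) incubated with compounds for 96 hours, 37 C, 5% CO2; luciferase detection reagent then added and luminescence measured.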
# CHX counter: Cycloheximide Counterscreen for Small Molecule Inhibitors of Shiga Toxin | AID 2314, 2010 | actives 12% (n = 300,000) | cell reporter, cycloheximide protein synthesis inhibition counterscreen | max response, %; in the data active means max response mostly above about 13%, no sharp cut-off; inactive means mostly below about 14%; further: read at 38.3 µM for the half of the compounds with a filed dose; 0% is about no effect
# Shiga inhibitor: A qHTS for Small Molecule Inhibitors of Shiga Toxin; Vero cells, Shiga toxin protein synthesis inhibition reporter; inhibition, % at 38.7 µM; actives 9.2% (n = 290,000); in the data active means inhibition mostly above about 28%, no sharp cut-off; inactive means mostly below about 43%; further: 0% is about no effect
# Pf growth 48h: Primary qHTS for delayed death inhibitors of the malarial parasite plastid, 48 hour incubation | P. falciparum luciferase growth in erythrocytes, 48 h | Potency, µM (highest dose often 28.7 µM), for inactives: top-dose activity change, negative = inhibition, hits mostly inhibitors | actives 5.9% (n = 310,000) | AID 504832, 2011; further: potency means the concentration at half of the fitted maximal effect; on the % scale 0 is the no-effect control and ±100 the full control effect
#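 Growth was read as firefly luciferase luminescence after a 48 h, 37 C, 5% CO2 exposure of compounds to reporter-bearing P. falciparum cultures (0.1% parasitemia, 2% hematocrit final) in Albumax-supplemented RPMI 1640.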
# The depositor's hits bear a star; ? = inconclusive; / = no result shown; [ ] = remark or other dose. Compounds with a hit are over-represented: about 19% of the library has one in this group of screens. Unless noted, the call rests on the fitted dose curve; in most records, active means well fitted inhibition curve with a large enough effect; inconclusive means small, poorly fitted or top-dose-only effect, or another doubt; inactive means no such curve, though single readings can be large or run the other way.
SMILES,LASV entry inh,Marburg entry inh,Pf growth 96h,CHX counter,Shiga inhibitor,Pf growth 48h
COc1ccc(OC)c(-c2cc(C(=O)N3CCOCC3)no2)c1,-11%,19%[46.1 µM],-31%,14*,17,38%
Cn1nccc1C(=O)Nc1ccc(Cl)cc1,9%,3%,148%,28*,68*,95%
Cc1sc(NC(=O)c2ccco2)c(C(c2cccnc2)N2CCCC2)c1C (stereo not given),-26%,?,10µM*,18,15,12µM*
COc1ccc(-n2nc([N+](=O)[O-])c(=NCc3ccc4c(c3)OCO4)n2O)cc1,4%,?,7.4µM*,55*,65*,243%
CCCCC(=O)OCC(=O)c1[nH]c(C)c(C(=O)OCC)c1C,4%,5%,/,31*,84*,17%
O=C1C(Cl)=C(Nc2ccc(F)cc2)C(=O)N1CCc1ccccc1,21%,?,?,59*,82*,8%
CC(CNC(=O)CCc1cn(Cc2ccccc2Cl)c2ccccc12)c1ccccc1 (stereo not given),-28%[46.1 µM],/,/,/,/,/
CCNS(=O)(=O)c1ccc(CCC(=O)Nc2ccccc2)cc1,-3%[46.1 µM],-11%[46.1 µM],35%,-2,-9,-30%[5.75 µM]
NS(=O)(=O)c1cccc(NC(=S)NC(=O)C23CC4CC(CC(C4)C2)C3)c1,?,?,44%,23*,66*,7%
COc1ccccc1-c1cc(C(=O)N2CCN(c3ccccc3)CC2)no1,10%[46.1 µM],?,15%,-2,2,11%
COc1ccc(-c2nc(CS(=O)(=O)CC(=O)NCc3cccc(OC)c3OC)c(C)o2)cc1,/,/,?,-2,-1,24%
CCCNC(=O)c1ccc(N2CCC3(CC2)CC(c2cccc(Br)c2)=NO3)c(NC(=O)c2cccc(OC)c2)c1,/,/,8.3µM*,/,/,?
Cn1nc(C(C)(C)C)cc1C(=O)NN1CCOCC1,?,26%[46.1 µM],9%,-2,-3,13%
Oc1ccc(C=Nc2cccc3ccccc23)c(O)c1,-20%[46.1 µM],?,43%,14*,30,-20%
COc1ccc(C(=O)N2CC=C(c3ccccc3)CC2)cc1S(=O)(=O)N1CCOCC1,-2%,0%[46.1 µM],-6%,2,17,/
COc1cc(C)nc(NC(=O)COc2ccc(Cl)cc2C)n1,-26%,15%[46.1 µM],?,6,-5,5%
COc1ccc(OCc2nnc(SCC(=O)NC3CC4CCC3C4)o2)cc1 (stereo not given),16%,23%,53%,28*,44,-6%
CC(C)(C)C(=O)N1CCc2cc(-c3csc(N)n3)ccc21,2µM*,?,-5%,6,27,103%
COc1cc(C2c3c(-c4ccccc4O)n[nH]c3C(=O)N2Cc2ccncc2)ccc1O (stereo not given),?,0%[46.1 µM],/,/,/,/
CCC(=O)Nc1ccc2c(c1)OCCO2,5%,11%,29%,26,15,?
CCN1C(=S)SC(=O)C1=C1C=C(C)N(CCOC)C(C)=C1,/,4%,?,44*,107*,238%
CCN1C(=O)CS/C1=N\S(=O)(=O)c1ccccc1,-10%,3%[46.1 µM],48%,-2,3,-24%
Cc1ccc(-c2[nH]ncc2/C=N/n2c(COc3ccccc3C)nc3ccccc3c2=O)cc1,?,11µM*,?,7,20,?
Cc1c(NC(=O)C(C)OC(=O)/C=C/c2ccc3c(c2)OCO3)c(=O)n(-c2ccccc2)n1C (stereo not given),5%,3%[46.1 µM],?,37*,89*,8%
COC(OC)c1ccnc(-c2ccc(OC(=O)c3cccs3)cc2)n1,/,/,127%,26*,61*,46%
SMILES,LASV entry inh,Marburg entry inh,Pf growth 96h,CHX counter,Shiga inhibitor,Pf growth 48h
Clc1ccccc1Nc1nnc(-c2ccncc2)s1,5µM*,?,22%,41*,28*,76%
Brc1ccc2nc(-c3cccs3)c(NCC3CCCO3)n2c1 (stereo not given),/,/,42%,32*,56*,-9%
O=C1c2ccccc2-c2cccnc21,/,/,23%,-5,-4,/
CC1CCCC(C)N1CCCNC(=O)CN1C(=O)c2cccnc2Oc2ccc(Cl)cc21 (stereo not given),/,/,7%,0,10,18%
Cc1ccc2c(c1)[nH]c1c(N3CCN(Cc4ccccc4)CC3)ncnc12,21µM*,16µM*,?,-2,-14,0.52µM*
CNc1nc(OCC#N)nc(N2CCCCC2)n1,?,-6%[46.1 µM],24%,1,-17,?
COC(=O)CNC(c1ccccc1)c1cc(Br)ccc1NC(=O)OCc1ccccc1 (stereo not given),?,?,?,13,9,?
Cc1ccc(S(=O)(=O)/C(C#N)=C/c2c(N3CCOCC3)nc3c(C)cccn3c2=O)cc1,6%,-9%,-13%,1,-6,2.1µM*
Cc1cc(/C=N/NC(=O)C(O)(c2ccccc2)c2ccccc2)c(C)n1-c1ccccc1,/,-3%,?,7,4,-10%
CCOC(=O)c1cc(-c2ccc(OC)cc2OC)nn1-c1ccc(C(=O)O)cc1,/,/,?,21*,5,-17%
Cc1nc2ccc(-c3nc4ccccc4o3)cc2[nH]1,?,-17%,?,52*,68*,168%
CCn1c(SCC(=O)N2CCOCC2)nnc1-c1cccs1,-26%,5%[46.1 µM],12µM*,6,27,-3%
CN1CCC(N(C)CC(=O)Nc2ccccc2N2CCOCC2)CC1,2%,?,9%,-3,-22,/
CCN(CC)S(=O)(=O)c1cc(C(=O)c2nccn2C)ccc1Cl,-8%,-6%[46.1 µM],?,9,-1,?
Nc1nccc(/C=C/c2ccc(Cl)cc2)n1,2%,?,106%,44*,72*,241%
CN(C)S(=O)(=O)c1ccc(C(=O)NCCOc2ccccc2)cc1,1%,?,/,40*,83*,143%
COc1ccc(NC2CCCN(C(=O)CSc3ccccc3)C2)cc1 (stereo not given),/,/,14%,-3,-2,?
O=C(Nc1ccc(CCC(=O)N2CCCC2)cc1)c1ncn[nH]1,3%,10%[46.1 µM],53%,-2,-6,-14%
Oc1ccc(F)c2cccnc12,20%,?,15µM*,-1,2,?
CCN(/C(N)=N/c1nc(C)cc(C)n1)c1ccccc1,-3%[46.1 µM],-4%[46.1 µM],-4%,13*,20,9%

# High-throughput results (PubChem BioAssay)
